Screening results from PubChem BioAssay.
C-LANA FP: KSHV C-LANA DNA binding inhibition. MBP-C-LANA/FAM-LBS DNA binding, fluorescence polarization. inhibition, % at 9 µM. 340,000 compounds, 0.078% hits. AID 504423;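 active = highest replicate inhibition at or above 60% at 9 µM, even if other replicates fall short; inactive = all replicates below 60% inhibition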
Keap1-Nrf2 PPI: disrupts human Keap1 binding to Nrf2 peptide | 340,000 compounds, 0.15% hits | Keap1 Kelch-Nrf2 peptide fluorescence polarization, 1536-well | inhibition, % at 9.4 µM; in the data active = inhibition above about 12%;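 note: human Keap1 Kelch domain with fluorescein labeled Nrf2 9mer peptide probe; higher means more block of Keap1 binding to Nrf2 peptide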
Target sequence (Q14145 whole entry, looked up, the tested form may be a part): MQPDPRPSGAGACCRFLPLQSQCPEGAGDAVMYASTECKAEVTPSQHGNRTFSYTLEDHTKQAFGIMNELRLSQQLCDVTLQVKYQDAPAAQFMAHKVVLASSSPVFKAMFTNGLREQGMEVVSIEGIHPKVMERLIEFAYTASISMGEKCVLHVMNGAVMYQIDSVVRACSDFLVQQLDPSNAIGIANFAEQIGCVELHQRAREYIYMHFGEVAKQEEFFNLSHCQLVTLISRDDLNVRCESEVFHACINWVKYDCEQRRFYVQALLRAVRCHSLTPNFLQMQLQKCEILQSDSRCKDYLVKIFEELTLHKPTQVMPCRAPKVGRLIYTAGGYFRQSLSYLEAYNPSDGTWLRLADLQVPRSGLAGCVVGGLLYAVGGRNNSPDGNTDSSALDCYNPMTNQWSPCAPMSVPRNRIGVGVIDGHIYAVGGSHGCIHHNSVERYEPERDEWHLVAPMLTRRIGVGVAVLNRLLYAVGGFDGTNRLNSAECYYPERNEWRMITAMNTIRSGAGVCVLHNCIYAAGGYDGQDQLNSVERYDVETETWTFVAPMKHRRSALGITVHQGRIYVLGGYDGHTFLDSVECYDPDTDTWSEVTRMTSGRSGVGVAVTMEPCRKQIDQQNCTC
Cardiac RTF inh: cardiac RTF calcium desensitization | P19429+P45379 | IANBD-labeled cardiac RTF, Ca2+ fluorescence | inhibition, % at 7.15 µM | 340,000 compounds, 0.12% hits | AID 493244;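 active = inhibition above the mean inhibition of all tested compounds plus 3 SD, cut at about 17% in these data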;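 note: assay run at fixed EC70 calcium of 1.6 mM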
RTF Ca sens act: increases calcium sensitivity of human cardiac regulated thin filaments; P19429+P45379; activation, % at 7.2 µM; IANBD-labeled TnC RTF fluorescence at EC20 calcium; 0% EC20 calcium, 100% full calcium; 340,000 compounds, 0.24% hits; AID 493008;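 active = activation above the mean over all tested compounds plus 3 SD, cut at about 30% in these data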;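 note: rise in fluorescence read as greater calcium sensitivity of cardiac thin filaments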
RTF inh confirm: confirmation of inhibitors of cardiac thin filament calcium sensitivity; shares compounds with Cardiac RTF inh; reconstituted cardiac thin filaments, calcium sensitivity fluorescence; inhibition, % at 7.15 µM; 360 compounds, 8% hits; AID 504635; in the data active = inhibition above about 18%
A number is an active result; n = inactive; x = no result shown. The list is not random: actives were taken first. Their share in the collection is about 0.5%.

SMILES	C-LANA FP	Keap1-Nrf2 PPI	Cardiac RTF inh	RTF Ca sens act	RTF inh confirm
O=C(COc1ccccc1Cl)Nc1ccc2c(c1)OCO2	n	n	19	n	n
O=c1cc2c(=O)oc3cc(O)c(O)oc3c2c(O)c1O	112	n	87	n	68
COc1cccc(/C=N/Nc2nc3ccccc3n3cnnc23)c1O	n	n	23	n	40
Cc1cc(C)c(C(=O)NC2CCCc3c2cnn3-c2ccc(C)c(C)c2)c(=O)[nH]1 (stereo unspecified)	n	n	n	n	x
CSc1nnc(NC(=O)c2ccc(S(=O)(=O)N3CCOCC3)cc2)s1	n	n	n	n	x
COc1ccccc1C(=O)NC(=O)COC(=O)CCOc1ccc(C)cc1	n	n	n	n	x
Cc1ccc(C)c(OCCC(=O)NNC(=O)c2ccccc2)c1	n	n	17	n	n
Cc1nn(-c2cccc(C(F)(F)F)c2)c(Cl)c1/C=N/Nc1cccc(C(=O)O)c1	n	n	21	n	n
COc1ccc(CN(C)C(=O)COC(=O)c2c(-c3ccccc3Cl)noc2C)cc1	n	n	18	n	n
Cc1cccc(NC(=O)CCN2CC(C)OC(C)C2)c1 (stereo unspecified)	n	n	n	n	x
O=C(COc1cc(Cl)c(Cl)cc1Cl)Nc1ccc([N+](=O)[O-])cc1Cl	n	n	n	n	x
COc1cc(C(=O)N2CCN(C(=O)C3CC3)CC2)cc(OC)c1OC	n	n	20	n	n
Cc1nc2c(-c3ccc(F)cc3)cnn2c(N)c1-c1ccccc1	n	n	20	n	n
CC1=CC(C)(C)C(C(=O)O)C(C(=O)O)C1 (stereo unspecified)	n	n	18	n	n
CCN1CCCC1CNC1=NCCCCC1 (stereo unspecified)	n	n	n	n	x
Cc1ccccc1OCC(=O)OCC(=O)NCCNC(=O)COC(=O)COc1ccccc1C	n	n	17	n	n
Cc1c(C(=O)NCc2ccccc2)c(-c2ccccc2)nn1-c1ccccc1	n	n	n	n	x
Cc1ccc(C)n1Cc1ccc(C(=O)O)cc1	114	n	71	n	22
CCOc1ccc2nc3cc(N=Nc4ccc(N)nc4N)ccc3c(N)c2c1	n	n	25	n	41
Cn1c(SCc2ccccc2C#N)nc2ccccc2c1=O	n	n	n	n	x
CCOc1cc(C2C3=C(CC(C)(C)CC3=O)Nc3n[nH]c(C)c32)ccc1O (stereo unspecified)	n	n	n	n	x
Cc1ccc(C)c(NC(=O)C[n+]2ccccc2)c1	n	n	n	n	x
CSc1nc(-c2ccccc2)c(C#N)c(=O)n1C	n	n	n	n	x
COC1=C/C(=C/c2c(N)n3nc(CC(=O)N4CCCC4)sc3nc2=O)C=CC1=O	n	n	n	n	x
Cc1cc(C)n(Cc2ccc(C(=O)O)cc2)n1	n	n	n	n	x
SMILES	C-LANA FP	Keap1-Nrf2 PPI	Cardiac RTF inh	RTF Ca sens act	RTF inh confirm
C/C(=N\NC(=O)Cn1ccc(C(F)(F)F)n1)c1ccco1	n	n	n	n	x
Nc1c(/C=C2/C=CC(=O)C(O)=C2)c(=O)nc2sc(CC(=O)N3CCOCC3)nn12	110	n	n	n	x
CN1/C(=C\C=O)C(C)(C)c2ccccc21	n	n	n	n	x
CCOC(=O)N1CCN(C(=O)C(=O)NNC(=O)COc2ccc(Cl)cc2)CC1	n	n	n	n	x
O=C(N/N=C/c1sc2ccccc2c1O)c1ccccc1	n	n	n	47	x
Cc1ccc(S(=O)(=O)N2CCC(C(=O)Nc3nnc(C)s3)CC2)cc1	n	n	n	n	x
O=C(Cn1cnc2ccccc2c1=O)c1ccc(Cl)cc1	n	n	n	n	x
O=C(c1ccncc1)N1CCN(S(=O)(=O)c2ccc(F)cc2)CC1	n	n	n	n	x
O=C(Nc1ccccc1F)c1ccc([N+](=O)[O-])s1	n	n	n	n	x
CCO[C@@H]1OC(C(=O)NC2CC2)=C[C@H](c2ccc(Br)cc2)[C@H]1CCCO	n	n	n	n	x
Cc1ccc(C)c(OCCC(=O)NNC(=O)c2ccncc2)c1	n	n	n	n	x
CCCCCCC1CC(/C(C)=N\NC(N)=O)OC1=O (stereo unspecified)	n	n	n	n	x
Cc1ccc(CSc2nnc(SCC(=O)N/N=C/c3c[nH]c4ccccc34)s2)cc1	n	n	23	n	n
COc1ccc(-c2ccc(SCC(=O)NC3CCCCC3)nn2)cc1OC	n	n	n	n	x
Cc1cccc(NC(=O)CCN2CCCC(C)C2)c1 (stereo unspecified)	n	n	59	n	n
Cc1occc1-c1nnc(SCC(=O)NC2CCCCC2C)o1 (stereo unspecified)	n	n	n	n	x
Cc1cc(C)n2c(=O)[nH]nc2c1	n	n	n	n	x
COCCn1nnnc1C(c1cc2ccc(C)cc2[nH]c1=O)N(Cc1ccco1)Cc1cccs1 (stereo unspecified)	n	n	17	n	n
S=C(Nc1ccc2nccnc2c1)N1CCOCC1	n	n	n	n	x
C[n+]1ccc(/C=C/c2c[nH]c3ccc(F)cc23)cc1	n	n	n	102	x
C=C[C@@]1(C)CC(=O)[C@]2(O)[C@@]3(C)[C@@H](O)CCC(C)(C)[C@@H]3[C@H](O)[C@H](OC(C)=O)[C@@]2(C)O1	n	n	19	n	n
Cc1ccc(N(C(=O)c2snc(C(N)=O)c2N)C(C(=O)NC2CCCC2)c2ccncc2)cc1 (stereo unspecified)	n	n	n	n	x
Cn1c(Cn2cnc([N+](=O)[O-])n2)nnc1SCC(=O)Nc1ccccc1	n	n	17	n	n
COc1ccc2[nH]c(CN3CCC(n4nccc4NC(=O)C4CC4)CC3)c(C)c2c1	n	n	n	n	x
Cc1ccc(OCCCC(=O)NC2CCCCC2)cc1	n	n	n	38	x
SMILES	C-LANA FP	Keap1-Nrf2 PPI	Cardiac RTF inh	RTF Ca sens act	RTF inh confirm
CCCC(C)NC1=NCCCCC1 (stereo unspecified)	n	n	18	n	n
O=C(CSc1nc2ccccc2n1CCc1ccccc1)c1ccc(O)c(O)c1	n	n	18	n	n
CCN(CC)C(=O)Cn1cc(S(=O)(=O)CC(=O)NCc2ccccc2)c2ccccc21	n	n	n	n	x
CC(C)(C)n1nnnc1C(c1cccc(C#N)c1)N1CCN2CCCC2C1 (stereo unspecified)	n	n	n	n	x
CC[N+](CC)(CC#Cc1ccccc1)CC#Cc1ccccc1	n	n	n	n	x
CC1(C)Cc2cccc(OCC(O)CN3CCN(c4ccccn4)CC3)c2O1 (stereo unspecified)	n	n	n	n	x
O=C(Nc1ccc(N2CCOCC2)c(Cl)c1)c1ccccc1Cl	n	n	50	n	n
COc1ccccc1C(=O)NC(=O)COC(=O)CCOc1ccccc1C	n	n	28	n	n
O=C(NC(=S)Nn1cnnc1)c1cccc(Br)c1	n	n	19	n	n
